The results in this text go back to ChEMBL document CHEMBL3988442, “University of Dundee, Small-Polar-MMV Screening Library” (2021).

The structures appear in SMILES notation. For some of these results: Results with a measured potency or affinity are listed apart.

Holding throughout (set-up): scale not given: direction of the effect not stated beside the values
Assay [1] has as its target Protein translocase subunit SecA (Escherichia coli (strain K12)) (UniProt P10408). The experiment in a line: Assay to Identify E. coli SecA ATPase Inhibitors. The assay is classed as functional. Particulars: 30 µM.
The target of assay [2] is T1, Ubiquitin-activating enzyme e1, putative (Leishmania donovani (strain BPK282A1)) (UniProt E9BSI1).
T1 sequence (whole entry): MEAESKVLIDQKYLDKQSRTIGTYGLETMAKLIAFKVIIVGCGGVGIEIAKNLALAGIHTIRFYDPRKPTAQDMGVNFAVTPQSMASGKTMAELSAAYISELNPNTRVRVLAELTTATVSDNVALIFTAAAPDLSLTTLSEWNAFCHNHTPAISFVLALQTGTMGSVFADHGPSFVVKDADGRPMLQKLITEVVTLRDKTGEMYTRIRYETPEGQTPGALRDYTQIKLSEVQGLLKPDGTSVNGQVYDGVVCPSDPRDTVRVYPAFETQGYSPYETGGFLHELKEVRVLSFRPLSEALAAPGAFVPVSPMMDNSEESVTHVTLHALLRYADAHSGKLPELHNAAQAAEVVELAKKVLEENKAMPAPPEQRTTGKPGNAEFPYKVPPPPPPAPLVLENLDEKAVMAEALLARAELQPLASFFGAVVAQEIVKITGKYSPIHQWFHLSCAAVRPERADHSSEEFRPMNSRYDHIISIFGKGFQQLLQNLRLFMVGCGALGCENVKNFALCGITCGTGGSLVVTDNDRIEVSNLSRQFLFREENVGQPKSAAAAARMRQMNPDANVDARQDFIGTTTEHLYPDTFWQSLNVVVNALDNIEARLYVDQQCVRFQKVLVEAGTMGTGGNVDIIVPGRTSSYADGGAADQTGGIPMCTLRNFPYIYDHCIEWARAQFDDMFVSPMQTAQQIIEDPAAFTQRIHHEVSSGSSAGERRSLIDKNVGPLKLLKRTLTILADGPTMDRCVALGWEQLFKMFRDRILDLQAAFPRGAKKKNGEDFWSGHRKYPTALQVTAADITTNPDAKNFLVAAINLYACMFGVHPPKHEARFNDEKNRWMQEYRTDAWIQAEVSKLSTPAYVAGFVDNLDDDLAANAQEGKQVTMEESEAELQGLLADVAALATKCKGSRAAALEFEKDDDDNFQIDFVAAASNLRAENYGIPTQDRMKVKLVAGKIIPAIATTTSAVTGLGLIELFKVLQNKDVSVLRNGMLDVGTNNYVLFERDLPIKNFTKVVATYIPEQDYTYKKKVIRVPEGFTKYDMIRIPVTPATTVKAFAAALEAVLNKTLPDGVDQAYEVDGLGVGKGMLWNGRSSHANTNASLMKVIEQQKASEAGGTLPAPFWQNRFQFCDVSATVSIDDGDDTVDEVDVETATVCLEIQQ
Put plainly: Leishmania donovani Ubiquitin Activating Enzyme (LdE1). Particulars: 30 µM. It is filed as functional.

In assay [3] the target is AMP-activated protein kinase, AMPK (Homo sapiens) (UniProt P54646+O43741+P54619+Q9UGJ0+Q9Y478+Q13131+Q9UGI9). The experiment in a line: AMP-dependent Kinase enzyme assay. An in vitro enzyme assay that detects ADP turnover that is directly proportional to AMPK activity. This uses naive AMPK that is activated during the assay with MK-8722. It is filed as functional. Particulars: 30 µM.

Assay [4] addresses Sialic acid-binding Ig-like lectin 9 (Homo sapiens) (UniProt Q9Y336). The experiment in a line: Hs-Siglec9 ALPHAscreen SOP 20170721. As to conditions: 10 µM.
A further assay deals with Trypanosoma cruzi. The experiment in a line: Trypanosoma cruzi phosphomannomutase and mannose-1-phosphate guanylyltransferase assay. Particulars: 10 µM. It is filed as functional.
The target in assay [5] is T2, Arginase-2, mitochondrial (Homo sapiens) (UniProt P78540).
T2 sequence (whole entry): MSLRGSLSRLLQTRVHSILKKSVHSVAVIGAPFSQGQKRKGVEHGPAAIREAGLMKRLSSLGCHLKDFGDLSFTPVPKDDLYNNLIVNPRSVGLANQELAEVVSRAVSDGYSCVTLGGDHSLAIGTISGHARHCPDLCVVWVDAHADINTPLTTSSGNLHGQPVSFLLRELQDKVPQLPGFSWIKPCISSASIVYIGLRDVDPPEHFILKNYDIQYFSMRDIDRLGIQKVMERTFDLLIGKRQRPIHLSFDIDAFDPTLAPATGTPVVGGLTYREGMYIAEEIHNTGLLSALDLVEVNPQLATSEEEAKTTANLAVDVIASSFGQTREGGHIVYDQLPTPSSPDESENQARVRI
The experiment in a line: in vitro enzyme assay to detect the production of urea directly proportional to the activity of Arginase II. Further: in the data most compounds retested in dose-response had high values. The assay is classed as functional. As to conditions: 33.3 µM.

For assay [6], the target named is T3, Proteasome subunit beta (Trypanosoma cruzi) (UniProt O96673).
T3 sequence (whole entry): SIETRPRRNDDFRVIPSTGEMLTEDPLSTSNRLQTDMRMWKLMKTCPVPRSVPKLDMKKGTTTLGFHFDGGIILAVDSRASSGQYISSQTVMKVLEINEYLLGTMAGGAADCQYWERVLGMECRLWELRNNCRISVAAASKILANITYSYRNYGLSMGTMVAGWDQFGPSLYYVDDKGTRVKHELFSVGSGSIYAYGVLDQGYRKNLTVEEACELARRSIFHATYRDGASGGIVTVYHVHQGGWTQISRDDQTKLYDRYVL
The experiment in a line: Trypanosoma cruzi proteasome chymotrypsin-like activity (TcProtChymo) assay. Further: in the data most compounds retested in dose-response had high values. It is filed as functional. As to conditions: 9.37 µM.

For another assay, the species on record is Homo sapiens. Put plainly: To identify inhibition of the IFN signalling (Jak-Stat) pathway via expression of an eGFP reporter gene under the control of an IFN-stimulated response element (ISRE) containing MxA promoter. The assay is classed as functional. As to conditions: 30 µM.
Assay [7] concerns the target T4, Tyrosyl-tRNA synthetase, putative (Trypanosoma cruzi (strain CL Brener)) (UniProt Q4DSP6).
T4 sequence (whole entry): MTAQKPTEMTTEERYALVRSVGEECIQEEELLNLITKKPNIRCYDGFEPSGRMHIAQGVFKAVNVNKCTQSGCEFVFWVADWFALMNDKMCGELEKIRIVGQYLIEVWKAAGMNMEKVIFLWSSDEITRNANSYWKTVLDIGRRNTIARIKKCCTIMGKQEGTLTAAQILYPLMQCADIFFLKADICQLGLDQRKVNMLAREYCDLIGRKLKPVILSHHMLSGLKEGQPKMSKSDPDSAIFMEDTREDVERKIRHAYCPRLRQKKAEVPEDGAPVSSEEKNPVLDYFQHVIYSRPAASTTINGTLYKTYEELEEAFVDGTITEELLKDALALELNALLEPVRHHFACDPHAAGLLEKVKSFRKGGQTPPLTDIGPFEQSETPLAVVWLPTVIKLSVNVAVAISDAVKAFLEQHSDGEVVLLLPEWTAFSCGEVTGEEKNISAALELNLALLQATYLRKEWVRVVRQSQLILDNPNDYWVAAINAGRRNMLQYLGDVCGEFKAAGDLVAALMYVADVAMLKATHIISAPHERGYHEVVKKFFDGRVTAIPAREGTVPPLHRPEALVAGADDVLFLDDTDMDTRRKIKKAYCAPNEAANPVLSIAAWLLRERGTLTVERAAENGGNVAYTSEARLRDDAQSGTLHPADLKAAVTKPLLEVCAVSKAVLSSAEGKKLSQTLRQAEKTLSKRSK
The experiment in a line: Trypanosoma cruzi tyrosyl tRNA synthetase (TcYRS) _High Tyrosine SOP. Further: in the data most compounds retested in dose-response had high values. It is filed as functional. Particulars: 30 µM.

In assay [8] the target is T4, Tyrosyl-tRNA synthetase, putative (Trypanosoma cruzi (strain CL Brener)). Put plainly: Trypanosoma cruzi tyrosyl tRNA synthetase (TcYRS) SOP. The assay is classed as functional. Particulars: 30 µM.
For assay [9], the target named is Chromo domain-containing protein 1 (Saccharomyces cerevisiae (strain ATCC 204508 / S288c) (Baker's yeast)) (UniProt P32657). The experiment in a line: ScCHD-1 Enzyme Inhibition Assay. Further: in the data most compounds retested in dose-response had high values. It is filed as functional. Particulars: 30 µM.
Chromo domain-containing protein 1 (Saccharomyces cerevisiae (strain ATCC 204508 / S288c) (Baker's yeast)), sequence (P32657 whole entry, the tested form may be a part): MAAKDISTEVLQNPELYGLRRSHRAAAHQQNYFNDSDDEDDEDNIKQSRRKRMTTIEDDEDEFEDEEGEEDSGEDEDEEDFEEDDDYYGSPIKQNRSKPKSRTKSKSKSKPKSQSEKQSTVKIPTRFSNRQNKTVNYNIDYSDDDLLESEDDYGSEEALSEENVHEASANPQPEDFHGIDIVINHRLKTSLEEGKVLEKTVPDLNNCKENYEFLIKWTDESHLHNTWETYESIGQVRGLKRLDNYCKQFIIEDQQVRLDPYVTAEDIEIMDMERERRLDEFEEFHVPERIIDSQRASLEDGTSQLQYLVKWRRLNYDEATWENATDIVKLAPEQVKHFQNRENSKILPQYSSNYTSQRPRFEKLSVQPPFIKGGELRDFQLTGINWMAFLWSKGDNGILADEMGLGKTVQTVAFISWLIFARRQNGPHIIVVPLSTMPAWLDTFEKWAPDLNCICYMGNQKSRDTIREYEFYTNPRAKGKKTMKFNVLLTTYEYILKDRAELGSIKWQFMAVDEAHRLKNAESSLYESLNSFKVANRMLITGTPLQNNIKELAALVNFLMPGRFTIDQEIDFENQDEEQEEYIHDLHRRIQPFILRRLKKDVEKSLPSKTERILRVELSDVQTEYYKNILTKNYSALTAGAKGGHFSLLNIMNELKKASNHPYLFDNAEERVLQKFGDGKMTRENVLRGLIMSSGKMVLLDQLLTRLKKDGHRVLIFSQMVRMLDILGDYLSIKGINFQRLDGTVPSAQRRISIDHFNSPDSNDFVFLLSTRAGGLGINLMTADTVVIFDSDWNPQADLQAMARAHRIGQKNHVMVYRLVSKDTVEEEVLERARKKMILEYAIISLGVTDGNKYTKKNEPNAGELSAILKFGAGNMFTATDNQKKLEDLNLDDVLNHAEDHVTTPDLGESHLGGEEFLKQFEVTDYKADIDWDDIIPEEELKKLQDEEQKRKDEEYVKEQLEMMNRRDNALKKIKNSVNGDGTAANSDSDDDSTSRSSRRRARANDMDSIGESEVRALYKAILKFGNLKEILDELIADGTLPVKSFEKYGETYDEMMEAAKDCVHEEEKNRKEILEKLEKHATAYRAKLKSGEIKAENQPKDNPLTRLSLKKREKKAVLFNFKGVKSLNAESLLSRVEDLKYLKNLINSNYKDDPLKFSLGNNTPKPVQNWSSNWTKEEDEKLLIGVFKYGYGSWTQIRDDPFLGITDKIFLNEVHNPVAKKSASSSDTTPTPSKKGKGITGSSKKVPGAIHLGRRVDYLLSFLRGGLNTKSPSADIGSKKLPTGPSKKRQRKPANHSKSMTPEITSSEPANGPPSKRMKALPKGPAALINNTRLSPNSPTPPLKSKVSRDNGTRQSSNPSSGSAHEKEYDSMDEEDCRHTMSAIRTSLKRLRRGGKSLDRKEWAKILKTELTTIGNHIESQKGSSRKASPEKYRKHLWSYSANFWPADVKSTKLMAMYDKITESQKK

Sialic acid-binding Ig-like lectin 9 (Homo sapiens), sequence (Q9Y336 whole entry): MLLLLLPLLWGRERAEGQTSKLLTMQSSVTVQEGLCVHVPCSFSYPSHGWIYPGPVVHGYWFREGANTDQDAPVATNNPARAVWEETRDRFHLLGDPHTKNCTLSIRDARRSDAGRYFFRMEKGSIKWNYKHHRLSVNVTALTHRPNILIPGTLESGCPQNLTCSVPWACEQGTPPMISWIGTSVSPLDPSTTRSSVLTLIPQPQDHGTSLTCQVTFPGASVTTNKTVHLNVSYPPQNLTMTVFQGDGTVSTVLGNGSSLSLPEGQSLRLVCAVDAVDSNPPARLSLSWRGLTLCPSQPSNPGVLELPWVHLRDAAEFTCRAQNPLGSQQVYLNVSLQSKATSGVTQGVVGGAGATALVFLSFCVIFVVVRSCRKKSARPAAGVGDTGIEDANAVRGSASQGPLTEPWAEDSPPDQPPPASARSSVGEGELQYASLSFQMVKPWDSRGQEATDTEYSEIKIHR
Protein translocase subunit SecA (Escherichia coli (strain K12)), sequence (P10408 whole entry): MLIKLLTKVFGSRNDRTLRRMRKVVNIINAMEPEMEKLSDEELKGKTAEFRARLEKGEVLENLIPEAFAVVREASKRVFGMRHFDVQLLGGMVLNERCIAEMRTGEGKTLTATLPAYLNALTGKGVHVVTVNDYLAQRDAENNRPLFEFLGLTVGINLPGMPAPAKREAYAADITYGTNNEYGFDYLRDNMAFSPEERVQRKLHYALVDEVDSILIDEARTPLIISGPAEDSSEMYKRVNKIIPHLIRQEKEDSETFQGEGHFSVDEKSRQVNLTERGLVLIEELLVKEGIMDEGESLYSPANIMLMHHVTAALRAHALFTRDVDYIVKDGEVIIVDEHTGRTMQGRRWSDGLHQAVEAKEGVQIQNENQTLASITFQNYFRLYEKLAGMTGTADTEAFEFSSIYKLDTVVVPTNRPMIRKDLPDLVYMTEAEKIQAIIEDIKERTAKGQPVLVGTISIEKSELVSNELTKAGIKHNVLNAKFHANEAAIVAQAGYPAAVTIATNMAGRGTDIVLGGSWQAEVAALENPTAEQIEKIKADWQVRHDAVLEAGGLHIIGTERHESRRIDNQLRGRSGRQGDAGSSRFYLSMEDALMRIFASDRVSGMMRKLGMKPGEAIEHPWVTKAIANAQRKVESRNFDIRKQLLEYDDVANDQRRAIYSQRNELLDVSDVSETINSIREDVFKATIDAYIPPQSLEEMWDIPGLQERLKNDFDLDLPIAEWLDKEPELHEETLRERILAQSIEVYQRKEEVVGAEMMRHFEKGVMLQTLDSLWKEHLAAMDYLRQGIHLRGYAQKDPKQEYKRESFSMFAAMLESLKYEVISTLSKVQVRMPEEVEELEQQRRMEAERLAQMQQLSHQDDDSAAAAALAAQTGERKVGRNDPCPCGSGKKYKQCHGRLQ

Take `CNc1oc(-c2ccc(OC)c(S(=O)(=O)N3CCCCC3)c2)nc1C#N`: the Percent Effect in [1] is -1.33%; in [2] it was 1.33%; in assay [3] it was 15.5%; in assay [4] it was 7.55%; with Trypanosoma cruzi, -5.7%; in assay [5], -6.51%. Besides, the Percent Effect is 9.98% in assay [6]; -4.26% in the assay filed under Homo sapiens; 5.29% in assay [7]; 2.56% in [8]; -9.36% in assay [9].

For `COc1cccc(CNC(CN2CCN(C)CC2)c2ccccc2)c1` (stereo not drawn), the Percent Effect in assay [1] was -5.66%; in assay [2] it was 5.41%; in [3] it was -4.3%; in assay [4], -1.53%; with Trypanosoma cruzi, -6.75%; in [5], 1.74%. Also, the Percent Effect in [6] is 9.19%; in the assay listed under Homo sapiens, 11.2%; in assay [7], 1.07%; in [8] it was 3.7%; in assay [9], -3.35%.

Consider `CC(C)Cc1cc(NC(=O)c2ccc[nH]2)n(C)n1`, for which the Percent Effect in assay [1] was -5.53%; in assay [2] it was 5.2%; in assay [3] it was 3.29%; in assay [4], 6.59%; in the assay with Trypanosoma cruzi, -5.24%; in assay [5], -5.34%. Further, the Percent Effect in assay [6] is -0.169%; in the assay filed under Homo sapiens it was 0.305%; in [7], 5.83%; in assay [8] it was 14.6%; in assay [9], -7.26%.

As for `c1cnn(CC2CCCN2c2ncnc3ccsc23)c1` (stereo not drawn), the Percent Effect in assay [1] was -0.167%; in assay [2], 13.5%; in assay [3], 3.45%; in assay [4] it was -4.74%; with Trypanosoma cruzi, -8.08%; in assay [5], 6.84%. The Percent Effect was 8.8% in [6]; 53.8% in the assay filed under Homo sapiens; 7.92% in assay [7]; 18.3% in [8]; -4.66% in assay [9].

Consider `COc1ccc(OCCc2sc(C3(O)CCCNCC3)nc2C)cc1` (stereo not drawn), for which the Percent Effect in [1] was -5.55%; in assay [2] it was 6.76%; in assay [3] it was 2.86%; in [4], 1.72%; in the assay on Trypanosoma cruzi, 0.198%; in [5], -6.73%. For the same molecule, the Percent Effect in assay [6] is 13.6%; in the assay filed under Homo sapiens it was 21%; in assay [7] it was -3.23%; in assay [8] it was 9.09%; in assay [9], -24.4%.

Take `COc1ccc(C2Nc3cc(Cl)ccc3C3=NCCN32)cc1OC` (stereo not drawn): the Percent Effect was -5.72% in [1]; 2.67% in assay [2]; 2.8% in [3]; 3.39% in [4]; 3.54% in the assay on Trypanosoma cruzi; -5.83% in assay [5]. For the same molecule, the Percent Effect in [6] was 13.1%; in the assay filed under Homo sapiens, 8.26%; in assay [7], 4.25%; in [8], 8.97%; in assay [9], -11.7%.

On to `CCCN1CC(C(=O)Nc2ccccn2)CC1=O` (stereo not drawn), for which the Percent Effect was 0.0255% in assay [1]; 0% in assay [2]; -0.466% in assay [3]; 5.93% in assay [4]; 4.83% in the assay on Trypanosoma cruzi; 12.4% in [5]. Besides, the Percent Effect was 9.31% in [6]; 15.4% in the assay filed under Homo sapiens; 2.65% in [7]; 7.32% in [8]; -4.7% in [9].

For the molecule `O=C(c1cccn1Cc1cccs1)N1CCN(C(=O)C2CC2)CC1`, the Percent Effect was -6.16% in assay [1]; 13% in assay [2]; 1.66% in assay [3]; 2.72% in [4]; 1.5% in the assay with Trypanosoma cruzi; -0.712% in assay [5]. Besides, the Percent Effect in assay [6] came to 0.845%; in the assay listed under Homo sapiens it was 9.85%; in assay [7] it was 8.74%; in [8], 21.9%; in [9] it was 1.63%.
